We go through 14 compounds from PubChem BioAssay (NCI).

Compounds without any hit were thinned out: in the full panel of roughly 83,000, 20% have a hit.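 Each cell line was grown in a 96-well plate and treated with one concentration of compound for 48 hours. Values below 10 were considered active.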 A number with no mark means an inactive call. Calls of active or inactive are those of the source.

Among the test systems are SK-MEL-2 melanoma; EKVX NSCLC; SN12C renal; UO-31 renal; TK-10 renal; ACHN renal; A498 renal; CCRF-CEM leukemia; MOLT-4 leukemia.
Holding throughout (experiment): NCI-60 one-dose screen, 48 h (100 = growth as untreated, 0 = no growth, -100 = all killed)
Details in all cases: 10 µM

On to `COc1cc(-c2nn(-c3cccc(NC(=O)CCN4CCN(c5ccccc5)CC4)c3)cc2-c2ccncc2)ccc1Cl`, for which the growth was -0.713% (active) in the assay with SK-MEL-2 melanoma; 38.1% with EKVX NSCLC; 32.4% in the assay on SN12C renal; 37.8% with UO-31 renal; 23.5% in the assay with TK-10 renal; 18% in the assay with ACHN renal. Moreover, the growth in the assay with A498 renal was 5.91% (active); in the assay on CCRF-CEM leukemia, 17.8%; with MOLT-4 leukemia, 15.4%.
On to `N#CCc1csc(Cc2ccccc2)n1`, for which the growth in the assay with SK-MEL-2 melanoma is 101%; in the assay on EKVX NSCLC, 105%; in the assay with SN12C renal it was 101%; in the assay on UO-31 renal, 88.7%; in the assay with TK-10 renal, 89.9%; in the assay with ACHN renal it was 109%. The growth was 103% with A498 renal, 94.2% with CCRF-CEM leukemia and 101% in the assay with MOLT-4 leukemia.
With `COC(=O)C1(O)NC(=C(C#N)C#N)C(C#N)=C1C(=O)c1ccc(OC)c(OC)c1` (stereo unspecified), the growth is 104% in the assay with SK-MEL-2 melanoma; 113% with EKVX NSCLC; 96.7% in the assay on SN12C renal; 86.7% in the assay with UO-31 renal; 122% in the assay on TK-10 renal; 108% with ACHN renal. Besides, the growth is 93.6% in the assay with A498 renal, 92.1% with CCRF-CEM leukemia and 92.1% with MOLT-4 leukemia.
Regarding `CC(C)CCN(CCC(C)C)CC(=O)Nc1ccc(S(=O)(=O)c2ccc(NC(=O)CN(CCC(C)C)CCC(C)C)cc2)cc1`, the growth in the assay on SK-MEL-2 melanoma is 65.4%; with EKVX NSCLC it was 83.1%; in the assay with SN12C renal it was 74.6%; in the assay with UO-31 renal, 63.3%; in the assay on TK-10 renal, 96.4%; in the assay with ACHN renal, 69.7%. For the same compound, the growth in the assay on A498 renal was 97.1%; in the assay with CCRF-CEM leukemia, 2% (active); in the assay with MOLT-4 leukemia, 2.75% (active).
Take `NNC(=O)Oc1c(Cl)cc(Cl)cc1[N+](=O)[O-]`: the growth with SK-MEL-2 melanoma is 103%; in the assay on EKVX NSCLC, 105%; in the assay on SN12C renal, 111%; in the assay on UO-31 renal it was 87.4%; with TK-10 renal, 94.1%; with ACHN renal, 106%. Also, the growth was 118% with A498 renal, 100% in the assay with CCRF-CEM leukemia and 97.6% in the assay on MOLT-4 leukemia.
Regarding `CCOC(=O)c1cc(C(=O)c2ccc(F)cc2F)n2ccccc12`, the growth in the assay on SK-MEL-2 melanoma was 91.2%; in the assay on EKVX NSCLC it was 99.7%; with SN12C renal, 95.9%; with UO-31 renal it was 72.3%; in the assay on TK-10 renal, 115%; in the assay with ACHN renal it was 97.1%. Also, the growth in the assay with A498 renal was 87.9%; in the assay with CCRF-CEM leukemia, 84.7%; in the assay with MOLT-4 leukemia, 87%.
As for `O=C(NCCNC(=O)c1ccc(F)cc1)Nc1ccc(-n2cc(-c3ccncc3)c(-c3ccc(Cl)c(O)c3)n2)cc1`, the growth is -11.4% (active) with SK-MEL-2 melanoma; 11.8% in the assay on EKVX NSCLC; 31.5% in the assay on SN12C renal; 16.9% in the assay on UO-31 renal; 12.3% in the assay with TK-10 renal; 9.32% (active) with ACHN renal. The growth is -24.2% (active) in the assay with A498 renal, 7.35% (active) in the assay on CCRF-CEM leukemia and 8.22% (active) in the assay with MOLT-4 leukemia.
Regarding `CN(C)CCCOc1ccc(OCCCN(C)C)c2c1C(=O)c1ccccc1C2=O`, the growth in the assay with SK-MEL-2 melanoma is -53.4% (active); in the assay with EKVX NSCLC it was 13.6%; in the assay on SN12C renal, 6.55% (active); in the assay with UO-31 renal it was 62.7%; in the assay on TK-10 renal it was -6.02% (active); with ACHN renal, 10.8%. Further, the growth with A498 renal was -31.9% (active); in the assay with CCRF-CEM leukemia, 2.78% (active); with MOLT-4 leukemia it was 5.64% (active).
Regarding `CCOC(=O)c1cc(C(=O)c2cc(OC)c(OC)c(OC)c2)n2ccc(-c3cc[n+](CC(=O)c4cc(OC)c(OC)c(OC)c4)cc3)cc12`, the growth in the assay on SK-MEL-2 melanoma is 101%; in the assay with EKVX NSCLC it was 107%; in the assay on SN12C renal, 84.6%; in the assay on UO-31 renal, 66.1%; in the assay with TK-10 renal it was 13.5%; with ACHN renal it was 90.7%. Also, the figures for the growth with A498 renal, with CCRF-CEM leukemia and in the assay on MOLT-4 leukemia were 80.4%, -15% (active) and -9.13% (active), respectively.
`C1CN(CC2CCC(CN3CCOCC3)O2)CCO1` (stereo unspecified): the growth in the assay on SK-MEL-2 melanoma is 107%; in the assay on EKVX NSCLC, 100%; in the assay with SN12C renal, 106%; with UO-31 renal, 93.6%; in the assay on TK-10 renal it was 95.8%; in the assay with ACHN renal, 38.9%. Also, the results for the growth in the assay with A498 renal, with CCRF-CEM leukemia and in the assay with MOLT-4 leukemia were 117%, 50.4% and 68.2%, respectively.
On to `S=c1cnc2ccccc2[nH]1`, for which the growth is 95.6% in the assay on SK-MEL-2 melanoma; 107% in the assay with EKVX NSCLC; 104% in the assay with SN12C renal; 76.6% in the assay on UO-31 renal; 112% in the assay with TK-10 renal; 101% in the assay with ACHN renal. In addition, the growth in the assay with A498 renal was 99%; in the assay on CCRF-CEM leukemia, 103%; in the assay on MOLT-4 leukemia, 91.7%.
Consider `S=C(SSC(=S)N(c1ccccc1)c1ccccc1)N(c1ccccc1)c1ccccc1`, for which the growth in the assay with SK-MEL-2 melanoma is 95.1%; in the assay with EKVX NSCLC, 118%; in the assay with SN12C renal, 94.5%; in the assay on UO-31 renal, 97.1%; in the assay with TK-10 renal, 95.3%; with ACHN renal, 114%. In addition, the growth was 114% in the assay on A498 renal, 87.9% in the assay on CCRF-CEM leukemia and 93.9% in the assay on MOLT-4 leukemia.
For the compound `COc1ccc(/C(C#N)=C/c2cccc(OC)c2OC)cc1`, the growth in the assay on SK-MEL-2 melanoma is 77.1%; with EKVX NSCLC, 99.9%; in the assay with SN12C renal, 89.8%; in the assay on UO-31 renal, 78.1%; in the assay with TK-10 renal it was 96.7%; in the assay on ACHN renal, 99%. Also, the growth with A498 renal was 87.2%; in the assay on CCRF-CEM leukemia, 80.5%; in the assay with MOLT-4 leukemia, 82.8%.
In the case of `Cc1ccc(Cl)cc1NC(=O)CCl`, the growth in the assay with SK-MEL-2 melanoma was 86.9%; with EKVX NSCLC, 119%; in the assay with SN12C renal, 84%; with UO-31 renal, 91.3%; in the assay on TK-10 renal, 96%; in the assay on ACHN renal, 104%. Further, the values for the growth in the assay on A498 renal, in the assay on CCRF-CEM leukemia and with MOLT-4 leukemia were 105%, 28.4% and 32%, respectively.
